Assay [1] addresses Luciferin 4-monooxygenase (Photinus pyralis) (UniProt P08659). Put plainly: qHTS assay to identify small molecule inhibitors of firefly luciferase (AID 1224835). Also: nearly all actives have a fitted effect of over 25% in size. Also: potency is read from the fitted curve at half-maximal effect. Put shortly:
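Inhibition of purified Photinus luciferase is measured by luminescence. Substrate levels (D-luciferin, ATP) sit at their KM values. Each compound is tested in a concentration series.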

Assay [2] can be described thus: qHTS assay to identify small molecule agonists of the constitutive androstane receptor (CAR) signaling pathway - cell viability counter screen (AID 1224836). Also: nearly all actives have a fitted effect of over 45% in size. Put shortly: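 Multiplexed viability check: HepG2-CYP2B6-hCAR cells, 15-point compound dosing, 0.75 uM PK11195 final, 23 h at 37 C, CellTiter-Fluor fluorescence.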
The nature of assay [3]: qHTS assay to identify small molecule antagonists of the estrogen related receptor signaling pathway with the pleiotropic PPARgamma coactivator (PGC) from Tox21 10K library - cell viability counter screen (AID 1224840; active = well fitted cell-killing curve with a large enough effect in the repeat runs, not every such curve was filed as active; also: nearly all actives have a fitted effect of over 40% in size). Summed up:
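Following seeding of 2,000 PGC/ERR cells/well and 6 hours' incubation, test compounds were delivered in DMSO. The plates then sat 17.5 hours at 37 C before a fluorogenic live-cell protease reagent (CellTiter-Fluor) was read after 30 min.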

In assay [4] the target is Thyrotropin receptor (Homo sapiens) (UniProt P16473). Put plainly: qHTS assay to identify small molecule agonists of the thyroid stimulating hormone receptor (TSHR) signaling pathway (AID 1224843; calls by dose curve; also: nearly all actives have a fitted effect of over 45% in size). Put shortly:
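HEK293 cells stably bearing the thyrotropin receptor were plated at 800 cells/well and challenged with compound (30 min, RT). Accumulated cAMP was quantified via cAMP-d2 competing for cryptate-tagged antibody.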

Assay [5] in a line: qHTS assay to identify small molecule agonists of the hypoxia (HIF-1) signaling pathway - cell viability counter screen (AID 1224844; calls by dose curve; also: nearly all actives have a fitted effect of over 50% in size). Put shortly:
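Cells (HRE-bla ME-180, 2,000 per well) sat 5 hrs at 37C, got compound for 17 hrs, were read for CCF4-AM FRET, and were finally lysed with CellTiter-Glo for a 30 min room-temperature luminescence read.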

Assay [6] can be described thus: qHTS assay to identify small molecule agonists of H2AX (AID 1224845; active = well fitted activation curve with a large enough effect in the signal ratio in the repeat runs, not every such curve was filed as active; the % refers to the signal ratio). Summed up:
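Phospho-H2AX Ser139 measured by HTRF (ex 320 nm; em 665 and 620 nm) after 24 hr antibody incubation. Compounds, 15 concentrations, 0.76% DMSO, were applied to CHO-K1 cells for 3hr at 37C before lysis.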

The nature of assay [7]: qHTS assay to identify small molecule agonists of the hypoxia (HIF-1) signaling pathway (AID 1224846; active = well fitted activation curve with a large enough effect in the signal ratio in the repeat runs, not every such curve was filed as active; the % refers to the signal ratio). Summed up:
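A low-serum medium (0.5% dialyzed FBS) holding 2,000 HRE-bla ME-180 cells per well is preincubated for 5 hrs, dosed with compounds by pintool, and kept a further 17 hrs at 37C, 5% CO2 before CCF4-AM FRET detection of beta-lactamase.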

Assay [8] is described as follows: qHTS assay to identify small molecule agonists of H2AX - cell viability counter screen (AID 1224847; calls by dose curve;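 also: wild-type CHO-K1 cells; top concentration of the series differs between compounds; nearly all actives have a fitted effect of over 30% in size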). Put shortly: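 After overnight plating of 1000 CHO-K1 cells per well, a 15-concentration compound series was applied for 3 hr at 37C. Luminescence from CellTiter-Glo, read following 30 min at room temperature, reflected cell viability.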
Assay [9] is described as follows: qHTS RealTime-Glo MT Cell Viability Assay in HepG2 cells - 24 hour (AID 1224867). Also: nearly all actives have a fitted effect of over 50% in size. Summed up: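 Compound treatment began 5 h after plating HepG2 cells (600/well) with NanoLuc luciferase and prosubstrate. Plates stayed at 37 C for 40 h; luminescence was captured at six time points, 0 h through 40 h.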
A short description of assay [10]: qHTS RealTime-Glo MT Cell Viability Assay in HEK293 cells - 32 hour (AID 1224868). Also: nearly all actives have a fitted effect of over 50% in size. Also: potency is read from the fitted curve at half-maximal effect. Put shortly: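 Quantitative high-throughput screen of the Tox21 10K library in HEK293: cells and RealTime-Glo reagents plated together, compound added at 5 h, luminescence monitored through 40 h at 37 C.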
The nature of assay [11]: A CellTox Green Cytotoxicity Assay to monitor cytotoxicity in HEK293 cells - 0 hour (AID 1224869). Also: nearly all actives have a fitted effect of over 50% in size. Summed up: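 Fluorescence intensity, read at 0, 8, 16, 24, 32 and 40 h of compound treatment, reflected dye binding to DNA of dead HEK293 cells; compounds (23 nL, DMSO) were added 5 h after plating cells with reagent.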
The nature of assay [12]: qHTS RealTime-Glo MT Cell Viability Assay in HepG2 cells - 40 hour (AID 1224870). Also: nearly all actives have a fitted effect of over 50% in size. Put shortly:
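Real-time viability: cells seeded at 600 per well together with NanoLuc and cell-permeant prosubstrate, compounds added after 5 h incubation. Luminescence tracked at 0, 8, 16, 24, 32 and 40 h of exposure.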

The nature of assay [13]: qHTS assay to identify small molecule agonists of the estrogen related receptor signaling pathway with the pleiotropic PPARgamma coactivator (PGC) from Tox21 10K library (AID 1224842). Also: nearly all actives have a fitted effect of over 15% in size. Summed up: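 Luminescence from One-Glo (30 min, room temperature) measured after PGC/ERR cells had 18 h at 37 C with pinned compound (23 nL in DMSO). Cells had been seeded at 2,000 per well and pre-incubated 6 h.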

A short description of assay [14]: qHTS assay to identify small molecule agonists of the estrogen related receptor (ERR) signaling pathway from Tox21 library (AID 1224849; calls by dose curve; also: nearly all actives have a fitted effect of over 15% in size). The note with it: ERR reporter cell line, ONE-Glo luciferase, 18 h; at 92.4 µM (top of the series) unless noted. Summed up: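 Screening used an NTP-provided ERR luciferase cell line. Compounds in DMSO were added 6 h after seeding and left 18 h at 37 C before a 30 min ONE-Glo step and luminescence reading.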

The nature of assay [15]: qHTS assay to identify small molecule antagonists of the constitutive androstane receptor (CAR) signaling pathway - cell viability counter screen (AID 1224837). Also: nearly all actives have a fitted effect of over 45% in size. Summed up: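 Counter screen run in HepG2-CYP2B6-hCAR cells: 4 hr settle, compound titration (15 concentrations) with 50 nM CITCO, 23 hr at 37 C/5% CO2, CellTiter-Fluor fluorescence.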
The target in assay [16] is Nuclear receptor subfamily 1 group I member 3 (Homo sapiens) (UniProt Q14994). Put plainly: qHTS assay to identify small molecule antagonists of the constitutive androstane receptor (CAR) signaling pathway (AID 1224838).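 Also: HepG2 cells stably expressing hCAR with CYP2B6 luciferase reporter stimulated by CITCO; nearly all actives have a fitted effect of over 40% in size.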 Also: potency is read from the fitted curve at half-maximal effect. Put shortly:
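Cell line: HepG2 double-stable for hCAR and CYP2B6-2.2kb reporter. Agonist: CITCO, 50 nM final. Compounds: 15 concentrations, 24 h, 37 C. Detection: ONE-Glo luminescence.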

For assay [17] the target is unchanged. Put plainly: qHTS assay to identify small molecule agonists of the constitutive androstane receptor (CAR) signaling pathway (AID 1224839). Also: nearly all actives have a fitted effect of over 15% in size. Also: potency is read from the fitted curve at half-maximal effect.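 As to activation: HepG2 cells stably carrying human CAR and a CYP2B6 luciferase reporter.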 Summed up: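 Using human hepatoma HepG2 cells engineered with hCAR and a CYP2B6-2.2kb reporter, 15-concentration compound series were incubated 24 h alongside PK11195 at 0.75 uM final, with luminescence quantified afterwards.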

A short description of assay [18]: qHTS assay to identify small molecule antagonists of the estrogen related receptor signaling pathway with the pleiotropic PPARgamma coactivator (PGC) from Tox21 10K library (AID 1224841; call rule not given here). Put shortly: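 qHTS antagonist format: PGC/ERR cells, 2k/well, compound in DMSO by pin transfer after 6 h attachment, 18 h treatment at 37 C, One-Glo luminescence read at 30 min.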

The nature of assay [19]: qHTS assay to identify small molecule antagonists of the estrogen related receptor (ERR) signaling pathway from Tox21 library (AID 1224848). Also: nearly all actives have a fitted effect of over 50% in size. Summed up:
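Reading was by luminescence 30 min after ONE-Glo addition. Before that, ERR cells at 2,000 per well had rested 6 h at 37 C/5% CO2 and then received pin-tooled compounds in DMSO for 18 h at 37 C.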

Molecules are shown by their SMILES. A number with no mark means an inactive call. Results filed as inconclusive are left out. Calls of active or inactive are those of the source. Unless noted, calls follow the shape of the dose curve; as a rule, active = well fitted curve in the direction sought with a large enough effect in the repeat runs; inconclusive = weak or mixed curves; inactive = no such curve, though single readings can be large; an effect the other way counts as inactive or inconclusive.
% is scaled to controls: 0 for no effect and ±100 for the full control effect.

Luciferin 4-monooxygenase (Photinus pyralis), sequence (P08659 whole entry, looked up): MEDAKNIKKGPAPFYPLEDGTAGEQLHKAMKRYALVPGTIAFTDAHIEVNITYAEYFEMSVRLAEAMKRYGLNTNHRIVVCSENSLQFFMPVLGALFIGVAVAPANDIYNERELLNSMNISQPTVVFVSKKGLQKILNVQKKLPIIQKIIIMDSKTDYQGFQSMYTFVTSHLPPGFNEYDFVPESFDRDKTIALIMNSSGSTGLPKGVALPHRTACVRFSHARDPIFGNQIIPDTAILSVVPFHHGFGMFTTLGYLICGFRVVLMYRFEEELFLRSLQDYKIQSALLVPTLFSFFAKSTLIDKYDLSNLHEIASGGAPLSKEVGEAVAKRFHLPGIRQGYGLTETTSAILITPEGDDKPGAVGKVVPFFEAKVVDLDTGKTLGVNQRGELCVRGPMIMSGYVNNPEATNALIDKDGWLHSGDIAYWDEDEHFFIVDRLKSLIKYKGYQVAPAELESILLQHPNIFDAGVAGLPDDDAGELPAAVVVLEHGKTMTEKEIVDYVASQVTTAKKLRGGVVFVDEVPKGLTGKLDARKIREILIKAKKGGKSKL
Nuclear receptor subfamily 1 group I member 3 (Homo sapiens), sequence (Q14994 whole entry, looked up): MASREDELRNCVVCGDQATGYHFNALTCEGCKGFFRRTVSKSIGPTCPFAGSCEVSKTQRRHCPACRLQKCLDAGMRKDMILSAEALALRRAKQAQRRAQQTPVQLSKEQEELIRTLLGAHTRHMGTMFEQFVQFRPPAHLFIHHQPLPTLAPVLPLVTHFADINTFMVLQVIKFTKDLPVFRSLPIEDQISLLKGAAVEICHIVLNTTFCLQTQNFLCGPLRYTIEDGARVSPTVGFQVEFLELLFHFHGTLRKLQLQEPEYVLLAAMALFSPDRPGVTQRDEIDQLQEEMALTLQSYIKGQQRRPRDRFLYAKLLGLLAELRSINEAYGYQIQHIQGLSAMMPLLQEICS
Thyrotropin receptor (Homo sapiens), sequence (P16473 whole entry, looked up): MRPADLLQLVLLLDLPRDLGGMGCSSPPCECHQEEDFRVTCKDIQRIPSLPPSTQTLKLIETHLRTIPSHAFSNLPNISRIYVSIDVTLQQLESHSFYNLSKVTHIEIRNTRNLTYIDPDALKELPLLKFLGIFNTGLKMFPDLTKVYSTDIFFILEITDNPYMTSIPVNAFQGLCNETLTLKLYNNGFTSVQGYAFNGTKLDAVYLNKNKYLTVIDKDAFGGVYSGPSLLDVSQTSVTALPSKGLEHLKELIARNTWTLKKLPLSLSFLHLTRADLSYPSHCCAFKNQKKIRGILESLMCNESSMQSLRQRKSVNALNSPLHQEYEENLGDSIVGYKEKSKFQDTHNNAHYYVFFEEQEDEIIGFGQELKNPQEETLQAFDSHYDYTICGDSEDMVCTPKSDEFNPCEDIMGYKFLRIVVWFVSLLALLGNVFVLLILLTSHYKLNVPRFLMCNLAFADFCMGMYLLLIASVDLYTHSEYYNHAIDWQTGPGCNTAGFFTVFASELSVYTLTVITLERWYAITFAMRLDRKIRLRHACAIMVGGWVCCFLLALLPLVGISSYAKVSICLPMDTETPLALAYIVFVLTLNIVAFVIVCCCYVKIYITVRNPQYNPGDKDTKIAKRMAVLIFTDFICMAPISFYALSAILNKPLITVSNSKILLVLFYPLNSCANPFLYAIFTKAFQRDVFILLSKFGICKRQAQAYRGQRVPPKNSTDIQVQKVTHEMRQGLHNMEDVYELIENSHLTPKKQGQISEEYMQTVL

Take `CCC(C)CCCC(C)(C)O` (stereo unspecified): the Potency entry in assay [1], in assay [2], in assay [3], in assay [4], in assay [5] and in assay [6] was “inactive” throughout. Further, the Potency result in assay [8], in [10], in [11] and in assay [12] was “inactive” in each case. Moreover, the outcome in [7] and in assay [9] was inactive.

Take `O=c1[nH]nc(-c2ccc([N+](=O)[O-])o2)o1`: the Potency result in assay [1], in [13], in [5], in assay [8], in assay [10] and in assay [11] was “inactive” throughout. Further, the activity change, positive = activation in [14] is -20.3%. In addition, the molecule was classed as inactive in assay [9].

`Cc1c(Nc2ncccc2C(=O)O)cccc1C(F)(F)F`: the Potency in assay [1] is 17.4 µM (active). Also, the Potency result in assay [2], in assay [15], in assay [3], in assay [4], in assay [5] and in assay [6] was “inactive” throughout. In addition, the Potency result in assay [8], in [10], in [11] and in assay [12] was “inactive” throughout. Moreover, the outcome in assay [9] was inactive.

With `O=c1[nH][nH]c2ccccc12`, the Potency entry in [1], in [2], in [17], in assay [3], in assay [4] and in assay [5] was “inactive” throughout. Besides, in [11], the Potency result is “inactive”. Also, in assay [16], the Potency was 55.5 µM (active). Besides, in assay [7], the molecule was classed as inactive.

On to `CCCC(=O)OCCC(C)C`, for which the Potency result in assay [1], in assay [2], in assay [15], in assay [3], in assay [4] and in assay [5] was “inactive” throughout. Besides, the Potency entry in assay [6], in assay [10], in assay [11] and in assay [12] was “inactive” each time. The molecule was classed as inactive in [7] and in assay [9].

As to `O=C(C1CCCCC1)N1CC(=O)N2CCCc3ccccc3C2C1` (stereo unspecified), the Potency result in assay [1], in assay [2], in assay [15], in [3], in assay [4] and in assay [6] was “inactive” each time. The Potency entry in [8], in [10], in assay [11] and in assay [12] was “inactive” each time. Moreover, the call in assay [9] was inactive.

As for `C=CCCC`, the Potency entry in [2], in [15], in assay [16], in assay [17], in [3] and in assay [6] was “inactive” each time. In addition, the Potency entry in assay [8], in [10] and in assay [12] was “inactive” in each case. Besides, the molecule was classed as inactive in assay [9].

On to `CCCCCCCCCCCCCCCCC(=O)O`, for which the Potency entry in [1], in assay [2], in assay [16], in [17], in assay [3] and in [4] was “inactive” in each case. The Potency result in assay [5], in assay [6], in assay [8], in assay [10] and in assay [11] was “inactive” throughout. For the same molecule, the call in assay [7] and in assay [9] was inactive.

For `COc1cc(CNC(=O)CCCC/C=C/C(C)C)ccc1O`, the Potency result in assay [2], in assay [15], in assay [16], in assay [3], in assay [4] and in assay [5] was “inactive” each time. In addition, the Potency entry in assay [6], in assay [11] and in [12] was “inactive” throughout. Also, in [9], the molecule was classed as inactive. Further, the Potency in [10] was 7.56 µM (active).

Take `CCCCCCCCCCCCSC#N`: the Potency result in assay [1], in [2], in assay [15], in [3], in assay [18] and in assay [13] was “inactive” throughout. Further, the Potency entry in assay [4], in [5], in assay [6], in [8], in [19] and in assay [10] was “inactive” in each case. For the same molecule, the Potency entry in [11] was “inactive”. The molecule was classed as inactive in [7] and in assay [9]. In addition, the activity change, positive = activation in [14] is 0.292%.

Regarding `COc1ccc(C(=O)Nc2ccccc2)cc1[N+](=O)[O-]`, the Potency result in [2], in assay [16], in assay [3], in [4], in [5] and in assay [6] was “inactive” in each case. In addition, the Potency entry in assay [11] and in assay [12] was “inactive” each time. Moreover, the Potency in assay [17] was 30.9 µM (active); in [10], 24.7 µM (active). The outcome in assay [7] and in assay [9] was inactive.

Values taken from PubChem BioAssay (Tox21).
